Structures are written as SMILES. Values joined by “and” are separate entries in the source; they are usually repeats but may differ in a detail not shown here. Equal entries are not always repeated. Active and inactive are the calls of the source. How the source made its calls: active means hit-call score of the fitted dose curve at least 0.9, where 1 is the maximum; inactive means score below 0.9.

Read-out in this experiment: CD40, CD40 (gene 958)
Put plainly: BSK_LPS_CD40: BioMAP Diversity Plus: LPS Assay for CD40 Biomarker Activity (AID 2283076). Particulars: primary human HUVEC with PBMC; actives raise or lower the signal. As for the experimental part: BSK_LPS is a cell-based, multiplexed-readout assay that uses umbilical vein endothelium and peripheral blood mononuclear cells, a human vascular primary cell co-culture, with measurements taken at 24 hours after chemical dosing in a 96-well plate.BSK_LPS_CD40 is an assay component measured in the BSK_LPS assay. It measures CD40 antibody related to regulation of gene expression using ELISA technology.Data from the assay component BSK_LPS_CD40 was analyzed into 1 assay endpoint. This assay endpoint, BSK_LPS_CD40, was analyzed with bidirectional fitting relative to DMSO as the negative control and baseline of activity. Using a type of binding reporter, gain or loss-of-signal activity can be used to understand changes in the signaling as they relate to the gene CD40. Furthermore, this assay endpoint can be referred to as a primary readout, because this assay has produced multiple assay endpoints where this one serves a signaling function. To generalize the intended target to other relatable targets, this assay endpoint is annotated to the cytokine intended target family, where the subfamily is inflammatory factor.
The levels of cell surface (or secreted, indicated by the prefix "s") biomarker endpoints were measured by ELISA. Overt cytotoxicity to cells in confluent adherent cultures (all systems other than the BT system) was assessed by measuring total protein levels using sulforhodamine B (SRB) staining in parallel cultures at the time of biomarker measurements, indicated as SRB endpoints. For proliferation assays for adherent cell types, individual cell types are cultured at sub-confluence and relative cell numbers quantified by SRB staining at time points optimized for each system (48 h: 3C and CASM3C systems; 72 h: BT and HDF3CGF systems; 96 h: SAg system). SRB was performed by staining cells with 0.1% SRB after fixation with 10% TCA and reading wells at 560 nm.Viability and proliferation of PBMC (T cells) was quantified by Alamar Blue reduction for the SAg and BT systems. For PBMC viability (referred to as PBMC Cytotoxicity within the assay endpoint names), cells were plated (75,000/well in a 96-well plate) and then chemical samples added for 1 h before addition of activators, SEB and TSST-1 (20 ng/mL final concentration each). Cells were incubated for 90 h. Then, Alamar Blue (20 uL/well) (Invitrogen, Cat DAL1100) was added for 6 h, and the plates were read with a fluorescence microplate reader at 546/580 nm (excitation/emission). For PBMC proliferation, cells were plated and activated as above but incubated for only 16 h prior to addition of Alamar Blue. Plates were read after 6 h.
Regarding `CCCCOC(=O)c1ccccc1C(=O)O`, the outcome was inactive. Regarding `CCOP(=O)(SC(C)CC)N1CCSC1=O` (stereo not given), the result was inactive. Turning to `CC(C)=CC1C(C(=O)OCN2C(=O)C3=C(CCCC3)C2=O)C1(C)C` (stereo not given), the AC50 is 11.4 µM (active). For `CCCCN(CC)c1c([N+](=O)[O-])cc(C(F)(F)F)cc1[N+](=O)[O-]`, the AC50 is 34.2 µM (active). Take `CC(Oc1cccc(Cl)c1)C(=O)O` (stereo not given): the result was inactive. For `Cc1cc(C2CC2)nc(Nc2ccccc2)n1`, the AC50 is 14.8 µM (active). On to `CCCSP(=O)(OCC)SCCC`, for which the outcome was inactive. As to `C#CCC1=C(C)C(OC(=O)C2C(C=C(C)C)C2(C)C)CC1=O` (stereo not given), the AC50 was 20 µM (active). Same read-out and setting: the value for `CCOP(=S)(OCC)Oc1ccc([N+](=O)[O-])cc1` was 16.7 µM (active). For `S=C1NCCN1`, the result was inactive. With `O=c1ccc(=O)[nH][nH]1`, the outcome was inactive. Turning to `Nc1c(Cl)cc([N+](=O)[O-])cc1Cl`, the outcome was inactive. For `CCOP(=S)(Oc1cnc(C(C)(C)C)nc1)OC(C)C` (stereo not given), the AC50 is 37.9 µM (active). Turning to `O=[N+]([O-])c1cc(C(F)(F)F)c(Cl)c([N+](=O)[O-])c1Nc1ncc(C(F)(F)F)cc1Cl`, the AC50 was 1.44 µM (active) and 6.49 µM (active). For `C[Si](Cn1cncn1)(c1ccc(F)cc1)c1ccc(F)cc1`, the outcome was inactive. On to `CC(C)N(C(=O)SCC(Cl)=C(Cl)Cl)C(C)C`, for which the AC50 was 29.9 µM (active). As to `COP(=O)(NC(C)=O)SC` (stereo not given), the result was inactive. Same read-out and setting: the value for `CCCOc1nn(C(=O)NS(=O)(=O)c2ccccc2C(=O)OC)c(=O)n1C` was “inactive”; that for `CC1=NNC(=O)N(/N=C/c2cccnc2)C1` was “inactive”; that for `COc1cc(OC)nc(Sc2cccc(Cl)c2C(=O)O)n1` was “inactive”. Still for that read-out and setting: the value for `CCOC(=O)COc1cc(-c2nn(C)c(OC(F)F)c2Cl)c(F)cc1Cl` was “inactive”; that for `CCOP(=S)(OCC)Oc1ccc2c(C)c(Cl)c(=O)oc2c1` was “inactive”. As for `CCCCOC(=O)[C@@H](C)Oc1ccc(Oc2ccc(C#N)cc2F)cc1`, the outcome was inactive.

As to `CCOP(=S)(OCC)OC(Cl)C(Cl)(Cl)Cl` (stereo not given), the result was inactive. On to `CCCOCC(=Nc1ccc(Cl)cc1C(F)(F)F)n1ccnc1`, for which the AC50 was 22.3 µM (active). Consider `CC(C1CC1)C(O)(Cn1cncn1)c1ccc(Cl)cc1` (stereo not given), for which the outcome was inactive. Still for that read-out and setting: the value for `C#CC(C)(C)NC(=O)c1cc(Cl)cc(Cl)c1` was “inactive”; that for `CC(C)[C@H](C(=O)O[C@H](C#N)c1cccc(Oc2ccccc2)c1)c1ccc(Cl)cc1` was “inactive”; that for `CNC(=O)ON=C(C)SC` was “inactive”.

Turning to `CC(=NC#N)N(C)Cc1ccc(Cl)nc1`, the result was inactive. `CCC(CC)Nc1c([N+](=O)[O-])cc(C)c(C)c1[N+](=O)[O-]`: the concentration at half-maximal activity (AC50) was 20 µM (active). In the case of `CCc1cnc(C2=NC(C)(C(C)C)C(=O)N2)c(C(=O)O)c1` (stereo not given), the result was inactive. Still for that read-out and setting: the value for `Cc1ccn2nc(S(=O)(=O)Nc3c(F)cccc3F)nc2n1` was “inactive”. For the compound `COP(=O)(OC)OC(Br)C(Cl)(Cl)Br` (stereo not given), the AC50 was 19.4 µM (active). For `O=C(O)c1cc(Oc2ccc(C(F)(F)F)cc2Cl)ccc1[N+](=O)[O-]`, the outcome was inactive. The same measure, in the same setting: the value for `CCOP(=S)(OCC)Oc1cc(C)nc(C(C)C)n1` was “inactive”. Consider `CNC(=O)Oc1cccc2c1OC(C)(C)O2`, for which the AC50 was 13.6 µM (active). Turning to `Nc1nc(N)nc(NC2CC2)n1`, the result was inactive. For `CN(C)[C@@H]1C(=O)C(C(N)=O)=C(O)[C@@]2(O)C(=O)C3=C(O)c4c(O)cccc4[C@@](C)(O)[C@H]3[C@H](O)[C@@H]12`, the outcome was inactive. With `C[N+]1(C)CCCCC1`, the result was inactive.

The record behind these values is PubChem BioAssay (EPA / NIEHS).
